Source: PubChem BioAssay AID504848 (National Center for Advancing Translational Sciences (NCATS), 2011)
Screen size: about 2,300 compounds; about 1,400 (61%) were called active. Not shown: some 29% with an inconclusive outcome. So high a share suggests a set chosen from earlier hits. Some of the results follow. A number with no mark means an inactive call. Calls come from the whole dose curve; as a rule, active = well fitted inhibition curve with a large enough effect; inconclusive = small, poorly fitted or top-dose-only effect, or effect the other way; inactive = no such curve, though single readings can be large or run the other way.

assay: Confirmation screen for delayed death inhibitors of the malarial parasite plastid, 96 hour incubation; note: nearly all actives have a fitted effect of over 60% in size; conditions: P. falciparum luciferase growth in erythrocytes; series mostly up to 28.7 µM; activity change, negative = inhibition: at the top concentration
Summary of the method: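 Two-generation (96 h, 37 C) exposure of P. falciparum carrying an integrated firefly luciferase reporter in erythrocytes, 0.1% parasitemia and 2% hematocrit final, Albumax-supplemented RPMI. Luminescence decrease measures growth inhibition.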
% is set by controls: 0 for no effect and ±100 for the full control effect; potency is the fitted concentration of half-maximal effect.

SMILES | Potency | activity change, negative = inhibition
COc1ccc(C(=O)NC2CC2)cc1OC1CCN(C/C=C/c2ccccc2)CC1 | 2.24 µM (active) | –
CCCOc1ccccc1/C=C1\SC(N2CCCCC2)=NC1=O | 0.891 µM (active) | –
O=S(=O)(c1cnc[nH]1)N1CCN(C(c2ccc(F)cc2)c2ccc(F)cc2)CC1 | 11.2 µM (active) | –
Cc1c(CCO)sc[n+]1CC(=O)OCCC12CC3CC(CC(C3)C1)C2 | 3.16 µM (active) | –
COc1ccc(C(C)=O)cc1CSc1nc2ccccc2c(=O)n1-c1ccccc1C | 7.94 µM (active) | –
COc1ccccc1-c1cc(C(=O)N/N=C/c2ccc(C)o2)c2ccccc2n1 | – | -20.2%
CSc1ncccc1C(=O)NC1CC(C)(C)Cc2c1cnn2-c1ccccc1C (configuration not stated) | 11.2 µM (active) | –
CC(C)C(=O)NC(=S)Nc1ccc(S(=O)(=O)NC2CCCCC2)cc1 | – | -50.8%
CN(C)c1ccc(CN(C(=O)c2ccccc2Br)C2CCS(=O)(=O)C2)cc1 (configuration not stated) | 14.1 µM (active) | –
O=C(Nc1ccsc1C(=O)O)c1cccc(C(F)(F)F)c1 | – | 0.077%
Cc1cccc(NC(=O)COC(=O)c2cccc3c2C(=O)c2ccccc2C3=O)c1C | 12.6 µM (active) | –
COc1cc(OC)c(OC)cc1CN1CCN(C(=O)c2cccc3ccccc23)CC1 | 10 µM (active) | –
O=C(NC(Cc1c[nH]c2ccccc12)C(=O)Nc1ccc(F)cc1)c1cccs1 (configuration not stated) | 10 µM (active) | –
CCN(CC)CCC[C@H](C)Nc1ccnc2cc(Cl)ccc12 | 0.501 µM (active) | –
COc1ccc(C(=O)/C=C/c2cccnc2)c(OC)c1 | 3.55 µM (active) | –
CCN(CC)CCn1c(SCC(=O)NCc2ccccc2)nc2c(sc3ccccc32)c1=O | 5.01 µM (active) | –
COc1cc(CN2CCN(CC#Cc3ccccc3)CC2CCO)cc(OC)c1 (configuration not stated) | 14.1 µM (active) | –
Cc1c(OCC(=O)NCc2cccnc2)ccc2c3c(c(=O)oc12)CCCC3 | 12.6 µM (active) | –
Cc1cc(C)n2nc(C(=O)N/N=C/c3c4ccccc4cc4ccccc34)nc2n1 | 4.47 µM (active) | –
COc1ccc(NC(=O)CCCn2nc(C)c3c(C)n(-c4ccccc4)nc3c2=O)cc1 | 11.2 µM (active) | –
Cc1nn(-c2ccccc2)c(C)c1NC(=O)COC(=O)[C@@H](NC(=O)c1ccccc1)C(C)C | – | -20.8%
Cc1cc(C)cc(-n2c(N)c(C(=O)Nc3c(C)n(C)n(-c4ccccc4)c3=O)c3nc4ccccc4nc32)c1 | 3.16 µM (active) | –
Cc1ccc(C2(C)NC(=O)N(CC(=O)N3CCN(S(=O)(=O)c4cccc(F)c4)CC3)C2=O)cc1 (configuration not stated) | 7.08 µM (active) | –

SMILES | Potency | activity change, negative = inhibition
CSCCn1c(C(C)(C)C)cc(C(=O)O)c1C | – | 17%
Cc1ccc2c(c1)C1CC(C)(O2)N(c2cccc(C(=O)N3CCN(c4ccccn4)CC3)c2)C(=O)N1 (configuration not stated) | 12.6 µM (active) | –
CCN1CCN(c2ccc(NC(=O)c3ccc([N+](=O)[O-])o3)cc2Cl)CC1 | 7.94 µM (active) | –
CC(C)c1cc(NC(=O)CCl)on1 | 7.08 µM (active) | –
CC1=Nc2cc(C(=O)N3CCCC3)ccc2Sc2ccc(C)cc21 | 0.891 µM (active) | –
COc1ccc(C(=O)/C=C/c2ccccc2)c(OC)c1 | 7.94 µM (active) | –
COc1ccc(C)cc1NC(=O)C1CCN(S(=O)(=O)c2ccc3c(c2)NC(=O)CO3)CC1 | 7.94 µM (active) | –
Cc1cc(C)n(Cc2ccc(C(=O)N/N=C/c3ccc(-c4ccc([N+](=O)[O-])cc4)o3)o2)n1 | 5.01 µM (active) | –
CCOCCCNC(=O)/C(C#N)=C/c1ccc(-c2ccc(S(=O)(=O)N3CCOCC3)cc2)o1 | 11.2 µM (active) | –
Cc1ccc(-n2nnnc2SCC(=O)Nc2ccccc2-c2ccccc2)cc1C | – | -17%
Cc1cc(C)n2nc(SCC(=O)N3CCN(c4ccc(F)cc4)CC3)nc2n1 | 12.6 µM (active) | –
CN(Cc1nc2ccccc2c(=O)[nH]1)C(=O)c1cccc(S(=O)(=O)N2CCc3ccccc32)c1 | 11.2 µM (active) | –
O=C1CN(c2nc(-c3cccnc3)nc3scc(-c4ccccc4)c23)CCN1 | – | 18.9%
O=c1oc2ccccc2c(O)c1CN1CCCCC1 | – | 0.904%
COc1cc(C(=O)Nc2ccc(Nc3ccccc3)cc2)cc(OC)c1OC | 5.01 µM (active) | –
O=C(NNc1ccnc2cc(Cl)ccc12)C1CCCCC1 | 0.282 µM (active) | –
CCOc1ccccc1C(=O)NCC(=O)NCCc1ccc(S(N)(=O)=O)cc1 | – | 6.57%
CCc1ccc(/C=C/c2c[nH]c3ccccc23)[n+](CC)c1 | 0.0501 µM (active) | –
CCCCN(CCCNC(=O)c1ccc(CS(=O)(=O)c2ccc(OC)cc2)o1)Cc1ccccc1 | 5.01 µM (active) | –
Cc1ccc(Cn2c(C)nc3c(c2=O)c2nc4ccccc4nc2n3Cc2ccco2)cc1 | 5.01 µM (active) | –
CCOC(=O)C1(CCc2ccccc2)CCN(Cc2ccccn2)CC1 | 2.51 µM (active) | –
Cc1ccc(NC(=O)COc2ccccc2C#N)cc1S(=O)(=O)N1CCCCCC1 | 12.6 µM (active) | –
CCC(CC)COC(=O)C1=C(C)NC(=O)NC1c1ccccc1Br (configuration not stated) | 10 µM (active) | –

SMILES | Potency | activity change, negative = inhibition
O=S(=O)(c1ccc(F)cc1)N1CCN(c2nc(-c3ccc(F)cc3)cs2)CC1 | 11.2 µM (active) | –
Nc1ccc[n+](CC(=O)c2ccccc2)c1 | 12.6 µM (active) | –
CCCn1cc(S(=O)(=O)c2ccc(Cl)cc2)c(=O)c2cc(OC)ccc21 | 11.2 µM (active) | –
O=C(COc1ccccc1)Nc1nnc(-c2ccc(F)cc2)o1 | – | 6.86%
CCN1CCCC1CNC(=O)c1ccc2c(c1)N(Cc1ccccc1F)C(=O)c1ccccc1S2(=O)=O (configuration not stated) | 2 µM (active) | –
CCOC(=O)C(CC)(CC)C(=O)/C=C/c1ccc(Br)cc1 | 6.31 µM (active) | –
O=C(COc1cc2oc(=O)c3c(c2cc1Cl)CCC3)NCC(O)c1ccccc1 (configuration not stated) | 8.91 µM (active) | –
O=C(CSc1nnc2ccc(-c3cccnc3)nn12)Nc1cccc(F)c1 | 8.91 µM (active) | –
CN(C)c1cc[n+](CC(=O)Nc2ccc(OC(F)F)cc2)cc1 | 1.58 µM (active) | –
Cc1cccc[n+]1CC(=O)c1ccc(NC(=O)c2ccccc2)cc1 | 5.01 µM (active) | –
COc1ccc(C)cc1-n1c(SCC(=O)Nc2cc(C)on2)nc2sc(C)c(C)c2c1=O | 2 µM (active) | –
Cc1cccc(-n2ncc3c2CCCC3NC(=O)C2=CC(=O)CC(C)(C)O2)c1C (configuration not stated) | 12.6 µM (active) | –
COc1ccc2[nH]c3c(NCCC4=CCCCC4)ncnc3c2c1 | 5.62 µM (active) | –
OC1(c2cccs2)CN(c2ccc(Cl)cc2)C2=[N+]1CCCC2 (configuration not stated) | 6.31 µM (active) | –
COc1ccccc1C1CCCN1Cc1nc(-c2ccc(C)s2)oc1C (configuration not stated) | 14.1 µM (active) | –
COc1ccc(CC(=O)NCC2CCCN(Cc3ccc(F)c(OC)c3)C2)cc1 (configuration not stated) | 7.08 µM (active) | –
O=S(=O)(Nc1cccc2ncccc12)c1cccs1 | 3.55 µM (active) | –
O=C(/C=C/c1ccccc1)c1ccc(NC2=NCCCS2)cc1 | 14.1 µM (active) | –
N#C/C(=C\c1coc2ccccc2c1=O)C(N)=S | 11.2 µM (active) | –
Cc1ccc(-n2c(Cl)c(Cl)nc(Cl)c2=O)cc1 | 11.2 µM (active) | –
O=C(CCN1C(=O)c2ccccc2C1=O)C1=NN[C@@H]2C(=O)N(c3ccc(F)cc3)C(=O)[C@H]12 | – | 22.9%
Cc1cccc(Nc2nc3c(S(=O)(=O)c4ccccc4)nnn3c3ccccc23)c1C | 3.98 µM (active) | –
CCOC(=O)/C=C/C(=O)Nc1ccc(S(=O)(=O)N(C)c2ccccc2)cc1 | 10 µM (active) | –

SMILES | Potency | activity change, negative = inhibition
Cc1cccc(C)c1NC(=O)C(=O)c1cn(C)c2ccccc12 | 15.8 µM (active) | –
Cn1nc([N+](=O)[O-])nc1Sc1nnc(-c2ccccc2)o1 | 11.2 µM (active) | –
O=S(=O)(c1ccc(F)cc1)N1CCc2ccccc2C1 | 12.6 µM (active) | –
CCOC(=O)CNC(c1ccccc1)c1cc(Br)ccc1NC(=O)CCN1CCOCC1 (configuration not stated) | 11.2 µM (active) | –
CCn1nc(C)c(NC(=O)CC23CC4CC(CC(C4)C2)C3)c1C | – | -11.8%
COc1cc2cc(CN(Cc3cccs3)C(=S)Nc3ccc(C)cc3)c(=O)[nH]c2cc1OC | 10 µM (active) | –
Cc1cccc(-n2c(C)cc(/C=N\NC(=O)c3cccs3)c2C)c1 | 12.6 µM (active) | –
O=C(NC1CCC1)C1CCC(=O)N(Cc2ccccc2F)C1 (configuration not stated) | – | -10.3%
CCN(CC)C(=O)COc1coc(CN2CCN(c3cccc(Cl)c3)CC2)cc1=O | 4.47 µM (active) | –
COc1cccc(NC(=O)c2ccc3c(c2)C(=O)N(CC2CCCO2)C3=O)c1 (configuration not stated) | – | -15.2%
COc1ccc(-n2c(C)cc(C(=O)Cn3c(NCCO)nc4ccccc43)c2C)cc1 | 10 µM (active) | –
COc1ccc2[nH]cc(C(=O)CCl)c2c1 | 12.6 µM (active) | –
Cn1nnnc1Sc1ncnc2scc(-c3cccs3)c12 | 8.91 µM (active) | –
O=C(Nc1cccc([N+](=O)[O-])c1)c1ccc2nsnc2c1 | – | 3.84%
COC(=O)[C@@]1(Cc2ccc(F)cc2)[C@@H]2[C@@H](CC(=O)[C@H]2CC(=O)C(=O)N(C)C)CN1C(=O)c1ccccc1 | 10 µM (active) | –
COc1cccc(C(=O)NC2CC(C)(C)Cc3c2cnn3-c2cccc(F)c2)c1OC (configuration not stated) | 12.6 µM (active) | –
CCC/C(C#CCCN1C(=O)c2ccccc2C1=O)=C1/c2ccccc2C(=O)N1c1ccccc1 | 5.01 µM (active) | –
O=C(COC(=O)c1ccc(F)c(S(=O)(=O)N2CCOCC2)c1)Nc1ccc2[nH]c(=O)[nH]c2c1 | – | -7.71%
O=C(Nc1ccccc1[N+](=O)[O-])c1cc(S(=O)(=O)N2CCOCC2)cs1 | 14.1 µM (active) | –
COc1cc(/C=C2/CCC/C(=C\c3cc(O)c(OC)c(Cl)c3)C2=O)cc(Cl)c1O | 7.08 µM (active) | –
CN(CC(=O)Nc1ccc(Cl)cc1)C(=O)Cc1c(F)cccc1Cl | 10 µM (active) | –
CCCCCCC1C(C#N)=C(N)OC2=C1C(=O)CCC2 (configuration not stated) | – | 13.7%
CCCN1C(=O)c2ccccc2NC1c1ccc(OC)cc1O (configuration not stated) | 11.2 µM (active) | –
